Source: PubChem BioAssay
ADAM17 inh: inhibitors of human ADAM17; AID 720648; recombinant ADAM17, EDANS/DABCYL FRET peptide cleavage; inhibition, % at 6.95 µM; actives 0.83% (n = 370,000);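 active = inhibition above the mean of compounds lying between control limits plus 3 SD, set per campaign, cut at about 8.5% in these data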;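 note: 0% = DMSO-only wells as the low control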
rCAG binder: molecules binding r(CAG) RNA repeats; r(CAG) RNA repeat, TO-PRO-1 dye displacement fluorescence; inhibition, % at 3 µM; actives 1.3% (n = 370,000);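 active = inhibition above the plate cutoff, the mean of all test compounds on that plate plus 3 SD, cut at about 35% in these data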;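 note: 0% = DMSO alone and 100% = 100 µM mitoxantrone as full dye displacement; higher means more dye released from RNA so lower well fluorescence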
MPTP block: inhibitors of mitochondrial permeability transition pore | isolated mouse mitochondria, Ca2+ swelling absorbance, 30 min | inhibition, % at 10 µM | actives 1.4% (n = 360,000) | AID 602449;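 active = inhibition of 50% or more, scaled per plate between neutral and stimulator controls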;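 note: 0% = DMSO wells given calcium and 100% = 1 mM EGTA wells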
proKLK7 act: activators of human kallikrein-7 zymogen; P49862; purified proKLK7, EDANS-DABCYL substrate fluorescence; 100% is mature enzyme control, 0% vehicle; activation, % at 7 µM; actives 0.9% (n = 370,000); AID 652039;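 active = activation above the mean of all tested compounds plus 3 SD, computed per campaign excluding outliers beyond control limits, cut at about 13% in these data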
DSG3 Ab inh: blocks pemphigus antibody binding to human desmoglein-3; P32926; DSG3-coupled beads, scFv-anti-DSG3-GFP binding, flow cytometry; hits give low values; binding (percent of control), % at 10 µM; actives 0.48% (n = 310,000); AID 588358;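 active = binding more than 3 SD below its plate's average and above zero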;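 note: hits lower antibody fragment binding to DSG3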
ADAM10 inh: inhibitors of human ADAM10. inhibition, % at 7 µM. O14672. AID 720582. recombinant ADAM10, EDANS/DABCYL FRET peptide cleavage, 3 h. actives 0.62% (n = 370,000);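 active = inhibition above a per-campaign cutoff equal to the mean of compounds falling between control-based bounds plus 3 SD, cut at about 20% in these data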;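 note: 0% = DMSO wells while the 100% control is not disclosed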
Target sequence (O14672 214-748 limits assumed): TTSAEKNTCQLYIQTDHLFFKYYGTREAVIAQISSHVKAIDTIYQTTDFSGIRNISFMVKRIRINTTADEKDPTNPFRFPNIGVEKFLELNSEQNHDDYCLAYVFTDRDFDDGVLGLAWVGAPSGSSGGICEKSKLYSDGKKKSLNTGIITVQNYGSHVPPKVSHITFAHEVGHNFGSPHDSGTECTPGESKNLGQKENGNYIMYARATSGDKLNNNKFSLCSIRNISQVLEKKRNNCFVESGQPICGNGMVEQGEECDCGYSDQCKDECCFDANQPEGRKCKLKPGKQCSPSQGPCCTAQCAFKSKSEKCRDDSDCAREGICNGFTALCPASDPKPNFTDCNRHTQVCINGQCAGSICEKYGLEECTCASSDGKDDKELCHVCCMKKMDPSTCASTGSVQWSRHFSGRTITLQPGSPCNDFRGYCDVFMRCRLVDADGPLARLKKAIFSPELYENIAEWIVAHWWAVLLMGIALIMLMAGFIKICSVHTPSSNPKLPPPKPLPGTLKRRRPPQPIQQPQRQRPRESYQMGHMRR
KLK7 act conf: confirmation of human kallikrein-7 zymogen activators; shares compounds with proKLK7 act; activation, % at 7 µM; purified proKLK7, EDANS-DABCYL substrate fluorescence; scaled: vehicle 0, mature enzyme 100; AID 686949; actives 68% (n = 3,200);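 active = activation, as change over the incubation, above the mean of all tested compounds plus 3 SD, cut at about 13% in these data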
EDANS interfere: optically interferes with EDANS-DABCYL signal, flagging KLK7 hits; EDANS-DABCYL substrate fluorescence interference, no enzyme, 4 h; solvent 0%, active enzyme control 100%; activation, % at 7 µM; actives 80% (n = 3,200); AID 686952; shares compounds with proKLK7 act;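 active = activation above the all-compound mean plus 3 SD, ignoring values outside control-based bounds, cut at about 4.8% in these data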;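 note: value is the 4 h activation minus the activation read at time zero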
K7 EDANS ctr: optically interferes with EDANS-DABCYL fluorescence, kallikrein-7 activator counter-screen. shares compounds with proKLK7 act. EDANS-DABCYL peptide fluorescence interference, no enzyme. EC50, µM. actives 20% (n = 250);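 active = compounds that raise the fluorescence signal in this interference counterscreen, with EC50 at or below 10 µM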;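 note: intact quenched peptide substrate alone read at 355 nm excitation and 520 nm emission; signal is fluorescence gain from T0 to T4 after four hours at room temperature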
Active calls of the source: *. This is a sample that favours compounds with a hit; in the whole collection about 4.7% have one here.

For CCCCC1C(C#N)=C(C)NC2=C1C(=O)CC(C)(C)C2 (centres undefined) the results were ADAM17 inh -374, rCAG binder -1, MPTP block -4, proKLK7 act 41*, DSG3 Ab inh 101, ADAM10 inh inactive, KLK7 act conf 22* and EDANS interfere 25*.
`O=C1Nc2ccc(S(=O)(=O)NCc3ccccn3)c3cccc1c23` gave ADAM17 inh inactive, rCAG binder 6, MPTP block -3, proKLK7 act 16*, DSG3 Ab inh 82, ADAM10 inh inactive, KLK7 act conf 72* and EDANS interfere 72*.
`Cc1c(Br)c(=O)oc2c(Br)c(O)ccc12` gave ADAM17 inh -179, rCAG binder -2, MPTP block -1, proKLK7 act 26*, DSG3 Ab inh 94, ADAM10 inh inactive, KLK7 act conf 15* and EDANS interfere 25*.
For CC1CCc2[nH]c3ccc(C(=O)NCCCOC(C)C)cc3c2C1 (centres undefined) the results were ADAM17 inh -10, rCAG binder -6, MPTP block 0, proKLK7 act 14*, DSG3 Ab inh 100, ADAM10 inh -33, KLK7 act conf 12 and EDANS interfere 12*.
Screening CCOc1ccccc1-c1cnc(NC)cn1 returned ADAM17 inh -374, rCAG binder 1, MPTP block 1, proKLK7 act 15*, ADAM10 inh inactive, KLK7 act conf 31* and EDANS interfere 28*.
O=C(NCc1ccccc1)c1cc(C2CCCCN2C(=O)CCc2ccccc2)on1 (centres undefined) was read as ADAM17 inh -1, rCAG binder -1, MPTP block 1, proKLK7 act 0 and ADAM10 inh -1.
Cc1cc(=O)oc2c3c(cc(OCC(=O)NCCCn4ccnc4)c12)OC(C)(C)CC3 was read as ADAM17 inh inactive, rCAG binder -8, MPTP block 0, proKLK7 act 29*, DSG3 Ab inh 93, ADAM10 inh inactive, KLK7 act conf 8 and EDANS interfere -8.
`FC(F)(F)c1ccccc1C1=CC(c2ccccc2)n2ncnc2N1` (centres undefined) gave ADAM17 inh -106, rCAG binder -6, MPTP block 2, proKLK7 act 25*, DSG3 Ab inh 105, ADAM10 inh -376, KLK7 act conf 27* and EDANS interfere 26*.
O=C(Oc1ccc2c3c(c(=O)oc2c1)CCCC3)c1ccco1 was read as ADAM17 inh inactive, rCAG binder 0, MPTP block 0, proKLK7 act 295*, DSG3 Ab inh 105, ADAM10 inh inactive, KLK7 act conf 639* and EDANS interfere 631*.
`Cc1c(O)ccc2c(CN3CCN(CCO)CC3)cc(=O)oc12` gave ADAM17 inh inactive, rCAG binder 1, MPTP block 2, proKLK7 act 66*, DSG3 Ab inh 103, ADAM10 inh inactive, KLK7 act conf 68* and EDANS interfere 69*.
CC(C)C[C@H](NC(=O)/C=C/[C@H]1O[C@@H](n2ccc(=O)[nH]c2=O)[C@H](O)[C@@H]1O)C(=O)O was read as ADAM17 inh -2, rCAG binder 5, MPTP block -1, proKLK7 act 0 and ADAM10 inh -2.
Cc1cc(C)c2c(n1)SCC(=O)N2CC(=O)Nc1ccc(F)cc1 was read as ADAM17 inh -1, rCAG binder 6, MPTP block 0, proKLK7 act 0, DSG3 Ab inh 108 and ADAM10 inh -4.
`CN1CCN(C(=O)c2cc3c(ccc4ccccc43)oc2=O)CC1` gave ADAM17 inh -496, rCAG binder -1, MPTP block 13, proKLK7 act 56*, DSG3 Ab inh 70, ADAM10 inh inactive, KLK7 act conf 22* and EDANS interfere 21*.
For Nc1ccccc1-c1nc2ccccc2[nH]1 the results were ADAM17 inh inactive, rCAG binder 4, MPTP block 0, proKLK7 act 69*, DSG3 Ab inh 102, ADAM10 inh inactive, KLK7 act conf -2 and EDANS interfere 1.
`C=CCN=C1NC(c2ccc(F)cc2)C(C(=O)OC)=C(C)N1C` (centres undefined) gave ADAM17 inh -4, rCAG binder -1, proKLK7 act 0 and ADAM10 inh -2.
CCOc1ccc(-n2c(SCC(=O)Nc3cccc4ccccc34)nnc2-c2cccs2)cc1 was read as ADAM17 inh 5, rCAG binder 12, proKLK7 act -1 and ADAM10 inh 4.
Screening Nc1[nH]c(C(=O)c2ccccc2)c(-c2ccc(Br)cc2)c1C(=O)c1ccccc1 returned ADAM17 inh -2, rCAG binder 9, proKLK7 act -1 and ADAM10 inh -4.
For Cc1ccc(C2Nc3ccccc3C(=O)N2CCCN2CCOCC2)cc1 (centres undefined) the results were ADAM17 inh -241, rCAG binder -2, MPTP block 1, proKLK7 act 23*, ADAM10 inh inactive, KLK7 act conf 1 and EDANS interfere 2.
COc1ccc(NC(=O)NNC(=O)CCn2nc(C)c([N+](=O)[O-])c2C)cc1OC was read as ADAM17 inh 0, rCAG binder 1, proKLK7 act 1 and ADAM10 inh -3.
`S=C(NCc1cccnc1)Nc1cccc(Cl)c1` gave ADAM17 inh -1, rCAG binder 1, MPTP block -1, proKLK7 act -1, DSG3 Ab inh 105 and ADAM10 inh 1.
For CCCCCC(O)(c1ccc(OCC)cc1)C(CN1CCOCC1)c1ccccc1 (centres undefined) the results were ADAM17 inh 0, rCAG binder -7, MPTP block -2, proKLK7 act -1, DSG3 Ab inh 100 and ADAM10 inh 8.
`CCC(C)(C)n1nnnc1CN(Cc1ccco1)Cc1cc2cc3c(cc2[nH]c1=O)OCO3` gave MPTP block -3 and DSG3 Ab inh 94.
